Hits are enriched below; roughly 1% of the tested compounds scored in any of these assays.
HSV replic up = HSV replication enhancement | HSV replication augmentation in cells, fold increase | maximum fold increase | 0.005% of 220,000 active; in the data active = maximum fold increase above about 1.5; tested in PC3 cells
Hsp70 activator = transcriptional activators of Hsp70. HeLa Hsp70 promoter luciferase reporter, luminescence; scaled: vehicle 0, proteasome-inhibitor control 100%. AID 1203. activation, % at 10 µM. 0.04% of 200,000 active;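 active = activation above the mean across all tested compounds plus 3 SD, cutoff set per campaign, cut at about 5.5% in these data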;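 note: 100% = MG132 at 30 µM as the positive control and 0% = DMSO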
TNF necrop inh = TNF-alpha cell death inhibition in Jurkat FADD-/- cells | activation (protection from cell death), % at 10 µM | AID 463075 | 0.068% of 220,000 active | Jurkat FADD-/- TNF necroptosis rescue, ATP luminescence, 24 h; 0 = TNF only, 100 = no-TNF cells;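 active = activation, meaning protection from cell death, of at least 50% relative to plate controls; inactive = activation below 50%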;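 note: necroptosis triggered by 40 ng/mL TNF-alpha added together with compound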
S1P4 antagonist = antagonists of human S1P4 receptor; O95977; S1P4-expressing cells, antagonist mode, reporter read-out; inhibition, % at 4.98 µM; 0.26% of 220,000 active; AID 1510; in the data active = inhibition above about 29%;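 note: 0% = wells stimulated with agonist and 100% = vehicle wells without agonist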
S1P4 agonist = agonists of human S1P4 receptor; O95977; S1P4-expressing cell line, agonist reporter assay; activation, % at 4.98 µM; 0.35% of 220,000 active; AID 1509; in the data active = activation above about 11%;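 note: 0% = DMSO vehicle and 100% = reference agonist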
L929 necroptosis = blocks zVAD induced death of L929 cells | viability rescue, % at 10 µM | L929 zVAD necroptosis rescue, ATP luminescence, 24 h; with zVAD 60 µM | AID 1377 | 0.38% of 220,000 active;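 active = activation, scaled between plate controls, above about 75%, limit read from the data; inactive = activation under that limit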;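 note: 0% = zVAD with DMSO and 100% = DMSO alone without zVAD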
S1P4 antag conf = human S1P4 antagonism, confirmation | 71% of 520 active | inhibition, % at 4.98 µM | S1P4-expressing cell line, antagonist mode, reporter read-out | shares compounds with S1P4 antagonist; in the data active = inhibition above about 30%
S1P1 antag = human S1P1 antagonism as S1P4 antagonist counter-screen; shares compounds with S1P4 antagonist; cell-based S1P1 antagonist counterscreen, inhibition; inhibition, % at 4.98 µM; 37% of 520 active; in the data active = inhibition above about 40%;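 note: receptor stimulated with S1P near its EC80; 0% = agonist stimulated wells and 100% = vehicle only wells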
Target sequence (P21453 whole entry, looked up): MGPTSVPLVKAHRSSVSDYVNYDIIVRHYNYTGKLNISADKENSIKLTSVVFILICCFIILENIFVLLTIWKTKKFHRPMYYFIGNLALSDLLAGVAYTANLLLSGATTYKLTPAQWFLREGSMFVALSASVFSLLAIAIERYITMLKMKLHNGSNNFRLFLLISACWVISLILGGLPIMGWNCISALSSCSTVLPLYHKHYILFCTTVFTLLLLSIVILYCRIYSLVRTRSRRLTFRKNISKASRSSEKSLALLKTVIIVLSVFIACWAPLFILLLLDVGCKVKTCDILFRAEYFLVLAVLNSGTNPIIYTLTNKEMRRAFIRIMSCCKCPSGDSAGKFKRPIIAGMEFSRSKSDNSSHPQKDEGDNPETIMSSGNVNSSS
Starred values were filed as active, the others as inactive; i = inactive; u = inconclusive; x = not tested or not shown.

SMILES | HSV replic up | Hsp70 activator | TNF necrop inh | S1P4 antagonist | S1P4 agonist | L929 necroptosis | S1P4 antag conf | S1P1 antag
CCc1nnc(N/N=C/c2ccccc2Cl)n1N | i | 0 | -5 | 40* | -1 | 0 | 4 | -3
CN(C)S(=O)(=O)c1cc(NC(=O)Cn2ccsc2=N)ccc1Cl | i | 0 | 2 | -8 | 1 | 0 | x | x
CCCc1cc(=O)[nH]c(SCC(=O)N(C)CC(=O)Nc2ccccc2CC)n1 | i | 0 | -2 | -8 | -1 | 0 | x | x
O=C(N/N=C/C(Br)=C/c1ccccc1)c1n[nH]c2c1CCC2 | i | 0 | -9 | 32* | -2 | 0 | 46* | 82*
COc1ccccc1OCCNC(=O)Cc1ccc(Cl)c(Cl)c1 | i | 0 | 0 | -16 | 3 | 1 | x | x
c1ccc(-c2nnc(CN3CCN(C(c4ccccc4)c4ccccc4)CC3)o2)cc1 | i | 0 | -1 | 68* | 0 | 4 | 28 | 32
OC1(c2ccc(Br)cc2)CN(c2ccccc2)C2=[N+]1CCS2 (stereo not drawn) | i | 0 | 3 | 30* | 0 | -1 | 8 | 2
CC(C)(C)[C@H]1C=C(C(=O)Nc2ccccc2)O[C@@H](OCCCCO)C1 | i | x | x | x | x | x | x | x
CCN(CC)c1ccc(/C=c2\sc3nc4ccccc4n3c2=O)c(O)c1 | x | 0 | -5 | 37* | 6 | 1 | 22 | -25
CC(NC(=O)Cn1ncc(Cl)c(Cl)c1=O)C12CC3CC(CC(C3)C1)C2 (stereo not drawn) | i | 1 | -12 | 51* | -2 | -1 | -19 | -11
O=C(NC(Cc1c[nH]c2ccccc12)C(=O)N/N=C/c1cccnc1)c1cccs1 (stereo not drawn) | i | 0 | 2 | -3 | 0 | 0 | x | x
CN1c2ccccc2Oc2nnc(N3CCN(Cc4ccccc4)CC3)cc21 | i | 0 | 3 | 33* | 2 | 54 | 25 | 15
CC(C)N(C(=O)COC(=O)c1ccccc1C(=O)c1ccc(Cl)c([N+](=O)[O-])c1)C(C)C | i | 0 | -9 | 31* | -1 | 20 | 60* | 46*
COc1ccc(/C=C(/C(=O)c2ccc(Cl)cc2Cl)n2cncn2)cc1 | i | 0 | -9 | 37* | 1 | 0 | 21 | -1
Nc1ccc2c(C(F)(F)F)cc(=O)oc2c1 | i | 0 | -3 | 46* | 0 | 0 | 45* | 35
CCCCc1ccc(/C=C2\C(=O)c3ccccc3C(O)=C2C(=O)OCC)cc1 | u | 0 | -5 | 36* | -1 | 0 | 68* | 22
CCOC(=O)Cn1nc(C)c(NC(=O)COc2ccc([N+](=O)[O-])c(C)c2)c1C | i | 0 | 0 | 40* | 1 | 1 | 2 | 24
Cc1cccc(CS(=O)(=O)c2nnc([C@H](Cc3ccccc3)NC(=O)OC(C)(C)C)o2)c1 | i | 0 | -9 | 88* | -2 | 1 | 93* | 24
CCN(CC)C(=O)CN(c1cccc(Br)c1)S(C)(=O)=O | i | 0 | 4 | 30* | 1 | 2 | 2 | -34
O=C(CCn1cnc2ccccc21)N/N=C/C=C/c1ccccc1 | i | x | 0 | 30* | 0 | 0 | -7 | 0
O=S(=O)(NC1=NCCCCC1)c1ccccc1Cl | i | x | 0 | 3 | 0 | 1 | x | x
CN1/C(=C/C(=O)c2nc(S(C)(=O)=O)ncc2Cl)C(C)(C)c2ccccc21 | i | 0 | -19 | 65* | -7 | 73 | 111* | -2
CC(=O)NO | i | x | x | x | x | x | x | x
O=C(COC(=O)c1cccc(C(=O)OCC(=O)NC2CC2)n1)NC1CC1 | i | 0 | 0 | -3 | 1 | 2 | x | x
COc1cccc(CNC(=S)Nc2cc(C)ccc2C)c1 | i | 0 | -11 | 8 | -2 | -3 | x | x
SMILES | HSV replic up | Hsp70 activator | TNF necrop inh | S1P4 antagonist | S1P4 agonist | L929 necroptosis | S1P4 antag conf | S1P1 antag
Cc1ccc([N+](=O)[O-])cc1NCC(=O)NN | i | 0 | -1 | -11 | 0 | 0 | x | x
CCOC(=O)N1C/C(=C\c2ccccc2)C(=O)/C(=C/c2ccccc2)C1 | i | x | -26 | 43* | -1 | 0 | 116* | -24
Cc1cc(C)c(C)c(S(=O)(=O)N2CCN(C(=O)CCC(=O)N3CCOCC3)CC2)c1C | i | x | 0 | -4 | 0 | 0 | x | x
CC1=CC(=O)C=C(C)C1=NOS(=O)(=O)c1ccccc1 | i | 0 | -21 | 33* | 1 | 3 | 98* | 19
Cc1ccccc1NC(=S)NNC(=O)c1csc2c1CCC(C)C2 (stereo not drawn) | i | 0 | -6 | 4 | 0 | 0 | x | x
O=C(Nc1nc2cc3c(cc2s1)OCO3)c1ccco1 | i | x | -3 | -10 | 0 | -1 | x | x
COc1ccc(CC(=O)Nc2ccc(-c3noc(COc4ccccc4C)n3)cc2)cc1 | i | 0 | 2 | -14 | 0 | 1 | x | x
COc1cc(/C=N/Nc2nc(N3CCCCC3)nc(N3CCCCC3)n2)ccc1OC(=O)c1ccco1 | i | 0 | 0 | 1 | 0 | 2 | x | x
COc1ccc(-c2ccnc3nc(Sc4ncc(C(F)(F)F)cc4Cl)nn23)cc1 | i | 0 | -3 | 61* | -1 | 0 | 1 | 21
C[N+](C)(C)CCCNC(=O)c1ccc(/C=N/O)nc1 | i | 0 | 0 | 8 | -2 | 2 | x | x
COCCNc1ncnc2c1cnn2-c1ccc(Cl)cc1 | i | 0 | -1 | 33* | 0 | 0 | 8 | 20
Cc1ccc(/C=C/C(=O)c2nc3ccccc3[nH]2)cc1 | i | 0 | -15 | 29* | 2 | 0 | 81* | -6
CCOC(=O)Cn1nc(C)c(NC(=O)COc2ccccc2[N+](=O)[O-])c1C | i | 0 | 1 | -11 | 1 | 1 | x | x
CC1CCc2nc(NC(=O)Cc3cccs3)sc2C1 (stereo not drawn) | i | 1 | 8 | -9 | -3 | 0 | x | x
COC(=O)c1cc(C)[nH]c2c(C)cc3nc4ccccc4c3c12 | i | x | -5 | 9 | 0 | 10 | x | x
COc1cc(CN(C)Cc2ccccc2)cc(OC)c1O | i | -1 | 0 | -3 | 3 | 1 | x | x
CCOC(=O)c1ccc(NC(=O)Cn2ncc(Cl)c(Cl)c2=O)cc1 | i | 5.8* | -14 | 37* | -2 | -1 | 123* | 78*
Cc1cc(C)nc(SC2=CS(=O)(=O)c3ccccc32)n1 | i | 0 | -9 | -5 | -2 | 0 | x | x
CN(c1ccccc1)c1ccc(/C=C/[N+](=O)[O-])cc1 | i | 0 | 1 | 55* | 3 | -1 | 119* | 66*

Screening data (PubChem)
